Data as given in ChEMBL document CHEMBL3988442, “University of Dundee, Small-Polar-MMV Screening Library” (2021).
Screen size: about 38,000 compounds; about 1,200 (3.2%) showed an effect of 50% or more. The median lay at about -58%. What follows is part of a selection rich in strong results, with near analogues and random picks from the rest.

tested on: Plasmodium falciparum; experiment: Calibr Malaria Delayed Death Assay SOP; type: functional, organism-based; parameters: scale not given: in the data most compounds retested in dose-response had high values; settings: concentration 4.99e-06 (unit not given; other assays of the set use mol/L)

SMILES	Percent Effect [%]
CC(C)C1CCC(N2CCN(CCCS(C)(=O)=O)CC2)CC1 (stereo unspecified)	11.68
COc1ccc(COCC(O)CNC(=O)c2cc(C)oc2C)cc1 (stereo unspecified)	-54.86
CN(C)CCN1CCN(C)c2nc(-c3ccccc3)ncc2C1=O	-20.71
COc1ncnc2c1CCN(Cc1cccs1)CC2.O=C(O)C(F)(F)F	-104.3
Cc1ncsc1C(=O)NC1CCN(CC(N)=O)CC1	-67.12
O=C(NCc1c[nH]c(=O)[nH]c1=O)C1CCOc2ccccc2C1 (stereo unspecified)	-114.6
CN(Cc1cccnc1)[C@@H]1CN(Cc2ccccn2)[C@@H]2CCCO[C@H]12	50.75
O=C(O)C(F)(F)F.O=C(O)C(F)(F)F.O=S1(=O)c2ccccc2C2(CCN(Cc3cccnc3)C2)N1CC1CC1 (stereo unspecified)	-8.635
CCC1CN(CC(=O)N2CCCC2)CCN1CCOC (stereo unspecified)	-62.36
O=C(NCCCN1CCCC1=O)c1nc(-c2ccc3cc[nH]c3c2)no1	-52.39
CC(C)n1cnnc1CN(C)C(=O)Cn1ccc2ccccc2c1=O	-90.48
CC(CNC(=O)c1cc(C2CC2)nc2c1cnn2C)Cn1cccn1 (stereo unspecified)	-106.1
CCOc1ncccc1CNS(=O)(=O)c1ccc2c(c1)CCO2	-29.02
CSCc1cc(F)ccc1CNCc1cccnc1	1.167
NC(=O)CNC1(c2ccc(Cl)cc2)CCCC1	-116.4
Cc1cc(=O)n2nc(Oc3ccc(C#N)cc3Cl)sc2n1	19.91
CN1CCO[C@@H]2CN(S(=O)(=O)c3ccccc3F)CC[C@@H]2C1.O=C(O)C(F)(F)F	48.77
CN(C)C(=O)CN1CCC2(CCN(C(=O)N3CCCC3)CC2)C1=O	-157.2
CN1CCN(C[C@@H]2OC[C@H]3CN(CCc4ccccc4)CC[C@H]32)CC1.O=C(O)C(F)(F)F.O=C(O)C(F)(F)F.O=C(O)C(F)(F)F	64.83
Cc1nc(N)ccc1CC1COc2ccccc2C1 (stereo unspecified)	39.32
CCOCCN1CCN(CC(O)c2ccc(C(F)(F)F)cc2)CC1 (stereo unspecified)	21.93
C[C@]1(O)CN(CCC(N)=O)CC[C@@H]1Oc1cccc(F)c1	-45.94
Cc1cccc(S(=O)(=O)NCC(C)N2CCN(C)CC2)c1Cl (stereo unspecified)	80.79
CCN(CC)C[C@H]1CN2CC[C@H]1C[C@@H]2CNC(=O)c1ccco1	-99.74
c1cnn(CCNCc2cnc(N3CCCC3)nc2)c1	-23.83
CC(C)c1ccc(NS(=O)(=O)CC2=NC(=O)n3cccc3C2=O)cc1	-194.3

SMILES	Percent Effect [%]
Cn1cc(Br)c(C(=O)NCCCn2cc(Cl)cn2)n1	-63.62
O=C(NCCn1cccc1)c1c(O)cc(F)cc1F	-181.2
Cc1cc(C2CCCN2CC(=O)N(CCC#N)c2ccccc2F)on1 (stereo unspecified)	-128.3
CO[C@H]1CCN(C2CCC2)[C@@H]2CN(Cc3ccncc3)C[C@H]12.O=C(O)C(F)(F)F.O=C(O)C(F)(F)F.O=C(O)C(F)(F)F	-45.55
CCCc1nnc(N2CCN(c3ccccc3F)CC2)o1	-72.7
Cc1ccc(CS(=O)(=O)NCc2ccco2)cc1	-37.35
CCc1cc(NCCc2cc(F)cc(F)c2)n2nccc2n1	-125.8
Cc1noc(C)c1CN1C[C@H]2CN(Cc3cccc(F)c3)C[C@H]2C1.O=C(O)C(F)(F)F.O=C(O)C(F)(F)F	53.22
Cn1c2c(c(=O)n1C)CN(C(=O)c1cnccn1)CCC2	-106.6
O=C(NC1CC2(CCN(CCO)CC2)c2ccccc21)c1ccno1.O=C(O)C(F)(F)F (stereo unspecified)	-16.34
CC(=O)N1CCC2(CC1)CC(NC(=O)N(C)C)c1cc(C)ccc12 (stereo unspecified)	-69.21
Cc1cc2cc(CNC3CCN(CC(=O)N(C)C)CC3)oc2cc1C	-160
Fc1cccc(CN2CCOC3(COCCN(CC4CC4)C3)C2)c1.O=C(O)C(F)(F)F.O=C(O)C(F)(F)F (stereo unspecified)	61.62
O=C(O)C(F)(F)F.O=C(O)C(F)(F)F.c1ccc(CCN2CCn3cc(Cn4cccn4)nc3C2)cc1	7.27
CCCN1CCN(CC(O)c2ccc(OC(F)(F)F)cc2)CC1 (stereo unspecified)	42.81
Cc1nc(C2CCCN2C(=O)CCCn2cncn2)no1 (stereo unspecified)	-14.54
COc1c(CNCCc2c[nH]c3cc(F)ccc23)c(C)nn1C	49.69
CSc1ccc(C(=O)N2CC(=O)N(CC3CC3)CC(O)C2)cc1 (stereo unspecified)	-80.98
CO[C@@H]1CCN(Cc2ccoc2)C[C@@H]1Cc1ccccc1.O=C(O)C(F)(F)F	88.6
c1ccc(C2(CNCc3cnc(N4CCOCC4)nc3)CC2)cc1	-24.34
O=C(C1CC2(CCNCC2)CN1)N1CCN(c2cccc(Cl)c2Cl)CC1 (stereo unspecified)	78.29
CCc1c(C)n(CCC#N)c2nc3ccccc3n2c1=O	-59.08
Cc1nc(CNCC(C)c2nc3ccccc3o2)cs1 (stereo unspecified)	-114.5
O=C(CC1CCCC1)NCCNCc1cccc2c1OCCO2	71.86
CC(C)[C@H]1CN(C2Cc3ccccc3C2)C[C@@H]1NS(C)(=O)=O	31.34
CCCC(O)CN1CCC(=O)N(C)Cc2cc(F)ccc21 (stereo unspecified)	-57.01

SMILES	Percent Effect [%]
CCn1cc(C2=CCN(CCCOc3ccccc3)CC2)cn1	81.92
CCN1CCCC(O)(CN(C)Cc2ccc(C)o2)C1 (stereo unspecified)	18.1
Cc1nc(C)c2c(n1)CCN(Cc1nccn1C)CC2.O=C(O)C(F)(F)F	-117.5
CN1[C@H](Cn2cccn2)C[C@@H]2CN(C(=O)Cc3cccs3)CC[C@@H]21	-36.35
O=C(c1ccoc1)N1CCC(Nc2cccnn2)CC1	-103.3
N#Cc1cc(Cl)ccc1N1CCN(C(=O)C2CCC2)CC1	-79.7
CC(C(=O)Nc1cccc(Cl)c1)N1CCN(Cc2ncc[nH]2)CC1 (stereo unspecified)	12.72
CN(CCCC1CCCO1)C(=O)c1cccc(C#N)c1 (stereo unspecified)	-170.6
O=C(O)C(F)(F)F.c1cnc(N2CC[C@@H](OCC3CC3)[C@@H]2Cc2cccnc2)nc1	-48.06
c1cc(CNCCc2cn3ccccc3n2)c2c(c1)OCCCO2	-61.04
N#Cc1c(SCCN2CCCCCC2)sc2c(O)cc(O)nc12	-30.34
CCOc1cc(C(=O)N2CCCC(c3noc(C(C)C)n3)C2)ccn1 (stereo unspecified)	-128.3
CC(CN1CC[C@@H]2CCCC[C@@H]2C1)n1cnc2ccccc21 (stereo partly specified)	-12.48
CNC(=O)[C@@H]1CC[C@@H]2[C@@H](CCN2Cc2cn(C)c3ccccc23)O1.O=C(O)C(F)(F)F	-13.73
O=c1[nH]cnc2[nH]c(N3CCCCC3)nc12	-26.61
COc1ccc(OCC2CCCN(Cc3ccncc3)C2)cc1 (stereo unspecified)	2.701
CN(Cc1cccnc1)CC1CC12CCN(c1nncs1)CC2.O=C(O)C(F)(F)F.O=C(O)C(F)(F)F.O=C(O)C(F)(F)F (stereo unspecified)	-14.98
Cn1ccnc1CN(Cc1cccnc1)CC1CCCO1 (stereo unspecified)	-29.26
CCc1ccsc1C(=O)N1CCN(C(=O)CC(F)(F)F)CC1	-98.82
CC(C)(C)c1nc(CNC2CCCN(c3cccnn3)C2)no1 (stereo unspecified)	82.54
CC(C)(C)CC(=O)Nc1cnn(-c2ccccc2S(C)(=O)=O)c1	-5.765
CC(Cn1cncn1)NCCN1CCc2ccccc21 (stereo unspecified)	-79.84
CC(NCCN1CCC(N(C)C)CC1)c1ccc(F)cc1N(C)C (stereo unspecified)	55.63
CC(C)C(=O)N1CCCC2(CCCN2Cc2cccnc2)C1 (stereo unspecified)	-19.91
